Screens (PubChem)
Most compounds without a hit are left out; they make up all but 2.2% or so of the library.
aSyn UTR inh: MLPCN primary screen, SNCA 5' untranslated region | alpha-synuclein 5'UTR reporter, inhibitor activity | inhibition, % (tested at 7.5 µM) | 0.82% of 300,000 active | AID 1813; in the data active means inhibition above about 60%;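 further: H4 neuroglioblastoma cells stably carrying SNCA 5'UTR luciferase fusion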
APP 5UTR inh: APP translation inhibition; 0.82% of 190,000 active; inhibition, % at 2 µM; SH-SY5Y APP 5'UTR-luciferase reporter, luminescence;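 active means inhibition above a set limit, derived from the sample mean plus 3 SD, cut at about 45% in these data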
KLF5 inh: suppresses KLF5 promoter-driven expression | DLD-1 KLF5 promoter-luciferase reporter, luminescence | inhibition, % at 5 µM | 0.23% of 290,000 active;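 active means inhibition above a per-plate limit of that plate's mean compound inhibition plus 3 SD, cut at about 60% in these data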;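 further: higher means less KLF5 promoter-driven luciferase light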
Ba/F3 V617F tox: reduce viability of Ba/F3 cells dependent on JAK2V617F; Ba/F3 EpoR-JAK2V617F viability, ATP luminescence; inhibition, % at 5.6 µM; 1.1% of 220,000 active; AID 1446;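 active means inhibition above the campaign mean plus 3 SD over all tested compounds, cut at about 24% in these data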;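 further: cytokine-independent growth of Ba/F3 cells driven by EpoR plus mutant JAK2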
BaF3 tox: counter-screen for JAK2V617F inhibitors: parental Ba/F3 viability inhibitors | CellTiter-Glo ATP luminescence | AID 1486 | 1.1% of 220,000 active | inhibition, % at 5.6 µM;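 active means inhibition above a per-campaign cutoff, the mean inhibition of all tested compounds plus 3 SD, cut at about 27% in these data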
IEC-6 tox: counter-screen for KLF5 inhibitors: cytotoxicity in IEC-6 cells. IEC-6 cytotoxicity, luminescence viability. inhibition, % at 5 µM. 0.78% of 290,000 active; in the data active means inhibition above about 22%
Each line names hits and unclear results; the compound was inactive in the other large screens.

COc1ccccc1OCCNC(=O)C1CC(=O)N(c2cccc(SC)c2)C1 (configuration not stated)	none (no result: APP 5UTR inh, KLF5 inh, Ba/F3 V617F tox, BaF3 tox, IEC-6 tox)
CSCC(=O)NC1CCCc2c1cnn2-c1cc(F)cc(F)c1 (configuration not stated)	none (no result: APP 5UTR inh, Ba/F3 V617F tox, BaF3 tox)
Cc1cc(=O)oc2cc(OCC(=O)OCC(=O)N(C)C3CCS(=O)(=O)C3)ccc12 (configuration not stated)	none (no result: APP 5UTR inh)
Cc1cc(C)c(NC(=O)CCN2CCN(Cc3ccccc3)CC2)c(C)c1	aSyn UTR inh 98.3 (no result: APP 5UTR inh, KLF5 inh, Ba/F3 V617F tox, BaF3 tox, IEC-6 tox)
Cn1c2c(c(=O)n1-c1ccccc1)CSCC2	none (no result: APP 5UTR inh, KLF5 inh, Ba/F3 V617F tox, BaF3 tox, IEC-6 tox)
Cc1ccc(S(=O)(=O)N2CCCC2CNC(=O)C(=O)Nc2ccc(F)cc2F)cc1 (configuration not stated)	none (no result: APP 5UTR inh, KLF5 inh, Ba/F3 V617F tox, BaF3 tox, IEC-6 tox)
CCCCCCCCCCOC(=O)Cn1c(COc2ccc(Cl)cc2)[n+](C)c2ccccc21	aSyn UTR inh 82.6 (no result: APP 5UTR inh, Ba/F3 V617F tox, BaF3 tox)
Cc1ccc(CNC(=O)c2ccccc2NC(=O)CN2CC(C)OC(C)C2)cc1 (configuration not stated)	none (no result: APP 5UTR inh, Ba/F3 V617F tox, BaF3 tox)
Oc1oc(-c2ccco2)nc1C=Nc1cccc(Cl)c1	none
CCOC(=O)c1sc(N)c(C(=O)OC)c1C	BaF3 tox 90.4
CN(C)CCCNC(=S)NCC(c1ccc(Cl)cc1Cl)c1c[nH]c2ccccc12 (configuration not stated)	aSyn UTR inh 111 (no result: APP 5UTR inh, Ba/F3 V617F tox, BaF3 tox)
COc1cccc(C(=O)N2CCN(C(=O)C3CC3)CC2)c1	none (no result: APP 5UTR inh, Ba/F3 V617F tox, BaF3 tox)
O=C(CN1C(=O)c2ccccc2S1(=O)=O)c1ccccc1F	aSyn UTR inh 82.3 (no result: APP 5UTR inh, Ba/F3 V617F tox, BaF3 tox)
COc1ccccc1-n1cnc2cc(NCc3cccs3)ccc21	aSyn UTR inh inconclusive, APP 5UTR inh 93.1, Ba/F3 V617F tox 72.8, BaF3 tox 72.7, IEC-6 tox 82.1
CCOC(=O)C1(CCCc2ccccc2)CCN(C(=O)C2CCCO2)CC1 (configuration not stated)	none
CCCCn1c2c(c(=N)c3ccccc31)CCC2	Ba/F3 V617F tox 71, BaF3 tox 61 (no result: APP 5UTR inh)
CC(C)CCn1cnc2c(oc3nc4c(cc32)CCCC4)c1=O	none (no result: APP 5UTR inh)
Cc1cc(SCC(=O)N/N=C/c2ccccc2C(=O)O)c(C)cc1Br	none (no result: APP 5UTR inh, Ba/F3 V617F tox, BaF3 tox)
Clc1ccc(Cn2c(/C=C/c3ccco3)nc3ccccc32)cc1	BaF3 tox 27
Cc1ccc(-c2nn(-c3ccccc3)cc2C=C2C(=O)CC(C)(C)CC2=O)cc1	none
CCOc1cc(C(=O)N[C@@H](C)C(=O)N2CCC3(CC2)NCCc2[nH]cnc23)cc(OCC)c1OCC	none (no result: APP 5UTR inh, Ba/F3 V617F tox, BaF3 tox)
CC(=O)Nc1ncc(Cc2cccc(Cl)c2)s1	Ba/F3 V617F tox 34.0, BaF3 tox 28.1
Cc1ccc(CN2CCN(/N=C/c3ccc(C(=O)O)cc3)CC2)c(C)c1	BaF3 tox 53
O=C(NC(=S)NNC(=O)c1cnccn1)c1ccc(F)cc1	aSyn UTR inh 70.3
Cc1ccccc1OCC(=O)NCCCNC(=O)c1ccco1	none (no result: APP 5UTR inh, Ba/F3 V617F tox, BaF3 tox)
Brc1ccc2c(c1)OCCOCCOc1cc(Br)ccc1OCCOCCOCCO2	aSyn UTR inh 73
Cc1ccccc1-c1cnn(-c2cccc([N+](=O)[O-])c2)c1N	none
Cc1ccc2nc(-c3ccc(NC(=O)CCS(=O)(=O)c4ccccc4)cc3)sc2c1	aSyn UTR inh 62
O=C(N/N=C/c1sc(N2CCOCC2)nc1-c1ccccc1)c1cccc(S(=O)(=O)N2CCCC2)c1	aSyn UTR inh 98.9
Nc1ncnc2c1ncn2[C@@H]1O[C@H](CO)[C@@H](O)[C@@H]1O	none (no result: APP 5UTR inh, KLF5 inh, Ba/F3 V617F tox, BaF3 tox, IEC-6 tox)
CC(C)c1ccc2[nH]c(O)c(N=NC(=O)c3cccc(S(=O)(=O)Nc4ccc(Cl)cc4)c3)c2c1	aSyn UTR inh 79
COc1ccc(CNC(=O)c2c(C)oc3c2C(=O)c2ccccc2C3=O)cc1	aSyn UTR inh 103
O=C(Nc1ncc(Cc2cccc([N+](=O)[O-])c2)s1)c1ccco1	BaF3 tox 27.2
CN(C)c1ccc(N=Nc2ccc(C(=O)O)cc2)cc1	aSyn UTR inh 64 (no result: APP 5UTR inh, Ba/F3 V617F tox, BaF3 tox)
COc1ccc(N2CC(C(=O)Nc3nnc(SCC(=O)NCc4ccco4)s3)CC2=O)cc1 (configuration not stated)	none (no result: APP 5UTR inh, Ba/F3 V617F tox, BaF3 tox)
CCn1c2c(c(=N)c3c1CCC3)CCCC2	Ba/F3 V617F tox 30, BaF3 tox 50 (no result: APP 5UTR inh)
O=C1C(Cl)=C(Nc2ccc3cn[nH]c3c2)C(=O)c2ccccc21	aSyn UTR inh 100.2, Ba/F3 V617F tox 98.2, BaF3 tox 107.0, IEC-6 tox 100.8 (no result: APP 5UTR inh)
Cn1cc(C(=O)N/N=C/C(Br)=C/c2ccccc2)ccc1=O	APP 5UTR inh 84.7
CN1CCN(S(=O)(=O)c2ccc(N3CCN(S(=O)(=O)/C=C/c4ccccc4)CC3)nc2)CC1	BaF3 tox 47.4
CCSc1nccc(-c2nn(-c3ccc(C)cc3)ccc2=O)n1	Ba/F3 V617F tox 31.4, BaF3 tox 37.7 (no result: APP 5UTR inh)
CCCCNc1oc(-c2ccc(OC)cc2)nc1S(=O)(=O)c1ccccc1	none
Cc1ccc(O)c(/C=N/NC(=O)c2[nH]ncc2Br)c1	none
Cc1cc(NC(=O)CSc2nc3c(C)ccc(C)c3cc2C#N)no1	none (no result: APP 5UTR inh, Ba/F3 V617F tox, BaF3 tox)
CCCNS(=O)(=O)c1ccc(CCC(=O)Nc2ccc3c(c2)OCCO3)cc1	none
CC1CCCN(C(=O)CCNS(=O)(=O)c2ccc3c(c2)oc(=O)n3C)C1 (configuration not stated)	none (no result: APP 5UTR inh, Ba/F3 V617F tox, BaF3 tox)
O=C(CCCN1C(=O)S/C(=C\c2ccccc2)C1=O)NNC(=O)c1ccccc1O	aSyn UTR inh 83, APP 5UTR inh 63
COc1ccc(/C=C/C(=O)NC(=S)NNC(=O)c2cnccn2)cc1	aSyn UTR inh 74.8 (no result: APP 5UTR inh)
Cc1cnc(NC(=O)c2ccc(OCC3CCCO3)cc2)s1 (configuration not stated)	aSyn UTR inh 79
CN(C)/C=N/C1=C(C#N)C(c2cccs2)c2ccc3ccccc3c2O1 (configuration not stated)	APP 5UTR inh 92 (no result: aSyn UTR inh)
CCn1c(C)cc(/C=C2/NC(=O)N(c3ccccc3)C2=O)c1C	Ba/F3 V617F tox 39.9
COc1ccc(COC(=O)c2ccc(Cl)c(S(=O)(=O)N3CC(C)OC(C)C3)c2)cc1 (configuration not stated)	none (no result: APP 5UTR inh, KLF5 inh, Ba/F3 V617F tox, BaF3 tox, IEC-6 tox)
CCCC(=O)N(c1ccc(C(=O)O)cc1)c1nc(-c2ccccc2)c(C)s1	none
COc1ccccc1NC(=O)CSCc1cc(=O)n2ccsc2n1	none (no result: APP 5UTR inh, Ba/F3 V617F tox, BaF3 tox)
CC(=O)c1ccc(OCC(O)COc2ccc(C(C)=O)cc2)cc1	BaF3 tox 96
CC1(c2ccccc2)NC(=O)N(CC(=O)N2CCN(S(=O)(=O)c3ccccc3[N+](=O)[O-])CC2)C1=O (configuration not stated)	none (no result: APP 5UTR inh, Ba/F3 V617F tox, BaF3 tox)
COc1ccc(/C=C/C(=O)O)cc1S(=O)(=O)NCc1ccco1	none (no result: APP 5UTR inh)
O=C(COc1ccccc1-c1ccccc1)N/N=C/c1ccncc1	none
CSc1nnc(-c2ccc(S(=O)(=O)N3CCOCC3)cc2)n1C	none (no result: APP 5UTR inh, Ba/F3 V617F tox, BaF3 tox)
CCOc1ccc(N=Nc2cc(C(C)C)ccc2O)cc1	none
COc1ccc(-c2c[n+]3c(n2-c2ccccc2)SCC3)cc1	Ba/F3 V617F tox 73, BaF3 tox 61 (no result: APP 5UTR inh)
O=C(CN(C(=O)c1csnn1)c1ccc(F)cc1)NCCc1ccccc1	none (no result: APP 5UTR inh, Ba/F3 V617F tox, BaF3 tox)
CC(C)(C)c1ccc(/C=N/N2CCN(c3ccccn3)CC2)cc1	none (no result: APP 5UTR inh)
Cc1cc(NC(=O)CSc2nnnn2-c2ccc(C)c(Cl)c2)no1	none (no result: APP 5UTR inh, Ba/F3 V617F tox, BaF3 tox)
